Assay [1] can be described thus: Primary qHTS for inhibitors of SARS-S pseudo-typed particle cell entry (AID 1479145). For activity change, negative = inhibition: % is set by controls: 0 for no effect and ±100 for the full control effect. Note: nearly all actives have a fitted effect of over 45% in size. The settings on record: outcome: dose series up to 57.1 µM unless noted. (In general: In qHTS, concentration-response curves come from the screen itself.)
The nature of assay [2]: Primary qHTS for Huh7 cytotoxicity: counterscreen for inhibitors of MERS-S pseudotyped particle cell entry (AID 1479147). For activity change, negative = cytotoxicity: % is set by controls: 0 for no effect and ±100 for the full control effect. The settings on record: outcome: dose series up to 57.1 µM unless noted.
The nature of assay [3]: Primary qHTS for inhibitors of MERS-S pseudo-typed particle cell entry (AID 1479149). For activity change, negative = inhibition: % is set by controls: 0 for no effect and ±100 for the full control effect. Note: nearly all actives have a fitted effect of over 60% in size. The following applies: outcome: dose series up to 57.1 µM unless noted.
A short description of assay [4]: Primary qHTS for Vero E6 cytotoxicity: counterscreen for inhibitors of SARS-S pseudo-typed particle cell entry (AID 1479150). The following applies: outcome: dose series up to 57.1 µM unless noted.
Assay [5] is described as follows: Cytotoxicity counterscreen for inhibitors of SARS-CoV-2 cell entry (AID 1645845). For activity change, negative = cytotoxicity: % is set by controls: 0 for no effect and ±100 for the full control effect. Note: nearly all actives have a fitted effect of over 50% in size. The settings on record: outcome: dose series up to 57.1 µM unless noted. The essentials: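 After a 15 min room-temperature ATPLite 1step step, luminescence reflected ATP remaining in HEK293-ACE2 cells exposed to compound for 1 h plus 48 h at 37 C, with percent activity set by cell and no-cell controls.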
In general terms: Counterscreens check selectivity or assay interference.

The nature of assay [6]: Primary qHTS to identify inhibitors of SARS-CoV-2 cell entry (AID 1645846). Note: nearly all actives have a fitted effect of over 45% in size. The following applies: SARS-CoV-2 pseudovirus cell entry assay, luminescence; activity change, negative = inhibition: at 57.1 µM (top of the series) unless noted. The method, boiled down:
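Inhibition of spike-mediated entry was scored in human ACE2-transfected Expi293F cells. Particles were MLV-pseudotyped with Wuhan-Hu-1 S carrying a 19-aa C-terminal deletion; signal was luciferase after two days, scaled between spike PP and fusion-protein-free PP.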

Assay [7] has as its target Glutathione peroxidase 1 (Homo sapiens) (UniProt P07203). Kind of assay: Primary qHTS Assay for Inhibitors of Recombinant Selenoprotein Glutathione Peroxidase 1 (GPX1) (AID 1845191; active = well fitted curve in the direction sought with a large enough effect; an effect the other way counts as inactive or inconclusive; note: nearly all actives have a fitted effect of over 65% in size). The essentials: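 GPX1 10 nM, GR 100 nM, GSH 1 mM, NADPH 0.5 mM, CHP 0.5 mM (final). 30-min cpd preincubation, RT. Ex340/Em450 read t=0, t=15 min.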
In assay [8] the target is Phospholipid hydroperoxide glutathione peroxidase GPX4 (Homo sapiens) (UniProt P36969). Kind of assay: Primary qHTS Assay for Inhibitors of Recombinant Selenoprotein Glutathione Peroxidase 4 (GPX4) (AID 1845192; active = well fitted curve in the direction sought with a large enough effect; an effect the other way counts as inactive or inconclusive; note: nearly all actives have a fitted effect of over 65% in size). The essentials:
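qHTS, GR-coupled: GPX4 200 nM + cpd 30 min RT → GSH 1 mM, NADPH 0.5 mM, GR 100 nM → CHP 0.5 mM start; fluor 340/450 at t0 and t15 min; no-enzyme wells as control.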

The target in assay [9] is Nuclear receptor subfamily 1 group I member 3 (Homo sapiens) (UniProt Q14994). Briefly: Primary qHTS for antagonist of constitutive androstane receptor (CAR) against the NCATS DSHEA and TCM libraries (AID 1794836; active = well fitted curve in the direction sought with a large enough effect; an effect the other way counts as inactive or inconclusive). The essentials: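 HepG2 cells stably carrying hCAR and a CYP2B6 luciferase reporter (2,500 cells/well) attached for 5 h, then received compounds with 48 uM CITCO for 24 h at 37C. ONE-Glo luminescence read antagonism; CellTiter-Fluor (405/540 nm) gave viability.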

Assay [10] is described as follows: KB-8-5-11 P-gp reporter qHTS against the NCATS DSHEA and TCM libraries (AID 1919977; active = well fitted curve in the direction sought with a large enough effect; an effect the other way counts as inactive or inconclusive; note: 0% is about no effect). The essentials:
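KB-8-5-11, 500 cells/well, DMEM/10% FBS without colchicine; 4 h attach; cpd titrations, 72 h, 37C/5% CO2; CellTiter-Glo, 30 min RT, luminescence.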

Assay [11] has as its target Peroxisome proliferator-activated receptor delta (Homo sapiens) (UniProt Q03181). Kind of assay: qHTS assay for small molecule agonists of peroxisome proliferator-activated receptor delta signaling (AID 588534).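 Note: 0% = DMSO basal wells and 100% = positive control agonist at 10 µM.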 The method, boiled down: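 Titration series tested in agonist mode on beta-lactamase reporter cells; 18 hrs at 37 C after a 5 hr pre-incubation. Readout: CCF4 fluorescence, 2 hrs RT. Hill equation gives EC50 and maximal response.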

Assay [12] in a line: qHTS profiling for inhibitors of Plasmodium falciparum (3D7) proliferation (AID 743322; call rule not given here;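 note: infected erythrocytes exposed to compound for 72 h before lysis; 100% = DMSO vehicle wells and 0% = 0.29 µM artemisinin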). The settings on record: P. falciparum 3D7 proliferation; at 28.7 µM (top of the series). The essentials:
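Parasite DNA was quantified by SYBR Green I fluorescence (ex 485, em 535 nm) after overnight lysis in saponin/Triton buffer at room temperature. Cultures at 0.3% parasitemia and 2.5% hematocrit were first exposed to compound for 72 h at 37 C; signals were normalised to artemisinin (0.29 uM) and vehicle wells.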

Assay [13] in a line: qHTS profiling for inhibitors of Plasmodium falciparum (DD2) proliferation (AID 743323; call rule not given here). The settings on record: lower = more inhibition; at 28.7 µM (top of the series). The essentials: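 SYBR Green fluorescence (ex 485, em 535 nm) of lysed cultures gives parasite DNA content; wells normalized to artemisinin (0.29 uM) and DMSO controls. Infected red cells: 0.3% parasitemia, 2.5% hematocrit, 72 h, 37 C.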

Assay [14] can be described thus: qHTS profiling for inhibitors of Plasmodium falciparum (HB3) proliferation (AID 743324; active = well fitted curve in the direction sought with a large enough effect; an effect the other way counts as inactive or inconclusive;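 note: 100% = DMSO vehicle wells and 0% = artemisinin-treated control wells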). The settings on record: Plasmodium falciparum HB3 blood-stage proliferation; at 28.7 µM (top of the series). The essentials:
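SYBR Green fluorescence (485 ex/535 em) of lysed cultures, incubated overnight at room temperature in the dark, quantifies parasite DNA. Infected erythrocytes at 0.3% parasitemia and 2.5% hematocrit were exposed 72 h; values normalized to DMSO and 0.29 uM artemisinin controls.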

Results filed as inconclusive are left out. Activity calls are given as the source filed them. Unless noted, calls come from the whole dose curve.

Peroxisome proliferator-activated receptor delta (Homo sapiens), sequence (Q03181 whole entry, looked up): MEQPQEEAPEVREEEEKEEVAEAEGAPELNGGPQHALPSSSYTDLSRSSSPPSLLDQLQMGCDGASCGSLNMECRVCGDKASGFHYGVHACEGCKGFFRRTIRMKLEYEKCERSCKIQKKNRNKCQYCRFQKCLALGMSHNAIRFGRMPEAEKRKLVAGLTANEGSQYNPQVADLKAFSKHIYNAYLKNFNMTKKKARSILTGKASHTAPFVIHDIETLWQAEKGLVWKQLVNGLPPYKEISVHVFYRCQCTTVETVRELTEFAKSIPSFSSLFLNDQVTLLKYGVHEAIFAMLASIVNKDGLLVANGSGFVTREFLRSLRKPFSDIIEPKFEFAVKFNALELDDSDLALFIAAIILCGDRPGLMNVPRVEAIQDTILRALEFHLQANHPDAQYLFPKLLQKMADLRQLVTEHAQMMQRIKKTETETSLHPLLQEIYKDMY
Glutathione peroxidase 1 (Homo sapiens), sequence (P07203 whole entry, looked up): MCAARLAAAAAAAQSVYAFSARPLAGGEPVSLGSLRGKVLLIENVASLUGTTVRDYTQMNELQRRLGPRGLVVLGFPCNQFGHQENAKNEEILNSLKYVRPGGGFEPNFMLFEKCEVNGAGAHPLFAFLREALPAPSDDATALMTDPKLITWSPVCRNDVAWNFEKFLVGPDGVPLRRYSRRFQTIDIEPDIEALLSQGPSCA
Phospholipid hydroperoxide glutathione peroxidase GPX4 (Homo sapiens), sequence (P36969 whole entry, looked up): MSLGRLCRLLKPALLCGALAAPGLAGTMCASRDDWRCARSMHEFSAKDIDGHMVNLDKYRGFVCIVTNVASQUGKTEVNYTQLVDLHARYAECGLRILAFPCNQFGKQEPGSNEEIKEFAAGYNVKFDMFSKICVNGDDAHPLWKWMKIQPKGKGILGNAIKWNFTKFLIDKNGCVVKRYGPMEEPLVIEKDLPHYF
Nuclear receptor subfamily 1 group I member 3 (Homo sapiens), sequence (Q14994 whole entry, looked up): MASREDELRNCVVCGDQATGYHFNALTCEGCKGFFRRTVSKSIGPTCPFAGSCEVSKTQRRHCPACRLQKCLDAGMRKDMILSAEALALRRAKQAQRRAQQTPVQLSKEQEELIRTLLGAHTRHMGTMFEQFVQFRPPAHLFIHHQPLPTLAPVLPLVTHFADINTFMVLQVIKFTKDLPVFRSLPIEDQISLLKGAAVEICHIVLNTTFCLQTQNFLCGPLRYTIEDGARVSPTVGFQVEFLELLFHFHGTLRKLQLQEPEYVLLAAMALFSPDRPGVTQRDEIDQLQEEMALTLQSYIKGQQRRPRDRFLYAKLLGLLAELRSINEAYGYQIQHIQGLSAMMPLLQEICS

`C/C(=C\C(=O)OCCCCCCCCC(=O)O)C[C@@H]1OC[C@H](C[C@@H]2O[C@H]2[C@@H](C)[C@H](C)O)[C@@H](O)[C@H]1O`: the Potency entry in assay [1], in assay [2], in [3], in assay [4] and in assay [5] was “inactive” throughout. In assay [6], the activity change, negative = inhibition was -28.4%.

With `CO[C@@H]1[C@@H](O[C@@H]2O[C@H](C)[C@@H](O[C@H]3C[C@@](C)(O)[C@H](O)[C@H](C)O3)[C@H](N(C)C)[C@H]2O)[C@@H](CC=O)C[C@@H](C)[C@@H](O[C@H]2CC[C@H](N(C)C)[C@@H](C)O2)/C=C/C=C/C[C@H](C)OC(=O)C[C@H]1O`, the Potency result in assay [1], in [2], in [3], in assay [4] and in assay [5] was “inactive” in each case. Also, in assay [6], the activity change, negative = inhibition is -34.9%.

Regarding `CC(=O)[C@@]1(O)CC[C@H]2[C@@H]3CCC4=CC(=O)CC[C@@H]4[C@H]3CC[C@@]21C`, the Potency entry in assay [1], in [2], in assay [3], in [4], in assay [5] and in [7] was “inactive” throughout. The Potency result in [8] is “inactive”. Also, the activity change, negative = inhibition in assay [6] is -22.5%.

For the molecule `C=C1/C(=C/C=C2\CCC[C@]3(C)[C@@H]([C@H](C)CCCC(C)(C)O)CC[C@@H]23)C[C@@H](O)[C@@H](OCCCO)[C@@H]1O`, the Potency entry in assay [1], in [2], in assay [3], in [4] and in [5] was “inactive” each time. The activity change, negative = inhibition in assay [6] is -12.1%.

`CCN(C)C(C)C(O)c1ccccc1` (centres undefined): the Potency result in assay [1], in [2], in assay [3], in [4], in [5] and in [7] was “inactive” each time. Moreover, in assay [8], the Potency entry is “inactive”. For the same molecule, in [6], the activity change, negative = inhibition is -6%.

As to `CC/C=C\C/C=C\C/C=C\C/C=C\C/C=C\C/C=C\CCC(=O)O`, the Potency entry in assay [1], in assay [2], in assay [3], in [4], in assay [5] and in assay [9] was “inactive” throughout. In [10], the Potency entry was “inactive”. For the same molecule, in assay [6], the activity change, negative = inhibition came out at 3.74%.

In the case of `Cn1nnc(-c2ccc(-c3ccc(N4C[C@@H](CO)OC4=O)cc3F)cn2)n1`, the Potency entry in assay [1], in assay [2], in assay [3], in [4], in assay [5] and in [6] was “inactive” throughout.

With `O=C([O-])C[O-].[Pt+2]`, the Potency entry in [1], in [2], in assay [3], in assay [4], in assay [5] and in [6] was “inactive” each time. Moreover, the activity change, negative = inhibition in [6] is -22.9% [at 27.1 µM].

For the molecule `Cc1ncc(C[n+]2csc(CCOP(=O)(O)OP(=O)(O)O)c2C)c(N)n1`, the outcome in assay [1], in [2] and in [3] was “inactive [at 0.573 µM]” throughout. Moreover, the figures for the activity change, negative = cytotoxicity in assay [4] and in [5] were -14.9% [at 0.573 µM] (inactive) and 3.84% [at 0.702 µM] (inactive), respectively. Further, in [6], the activity change, negative = inhibition was -1.65% [at 0.702 µM].

As to `CNC(C)CC1CCCC1` (centres undefined), the Potency entry in assay [1], in assay [2], in assay [3], in [4], in [5] and in assay [6] was “inactive” throughout. Further, the Potency result in [7] and in assay [8] was “inactive” each time.

Turning to `Cc1cc2nc3c(=O)[nH]c(=O)nc-3n(C[C@H](O)[C@H](O)[C@H](O)COP(=O)(O)OP(=O)(O)OC[C@H]3O[C@@H](n4cnc5c(N)ncnc54)[C@H](O)[C@H]3O)c2cc1C`, the Potency result in [1], in [2], in assay [3], in [4] and in assay [5] was “inactive” each time. In addition, in assay [6], the activity change, negative = inhibition is -9.08% [at 27.1 µM].

As for `O=P(O)(O)OC(Cn1cncn1)(Cn1cncn1)c1ccc(F)cc1F`, the Potency result in assay [1], in [2], in [3], in assay [4] and in assay [5] was “inactive” throughout. The activity change, negative = inhibition in assay [6] is -20.2%.

On to `OCC(O)COc1ccc(Cl)cc1` (centres undefined), for which the Potency entry in [1], in [2], in assay [3], in [4] and in [5] was “inactive” each time. Moreover, the activity change, negative = inhibition in assay [6] was -23.5% [at 171 µM].

With `CC1(C)S[C@@H]2[C@H](NC(=O)C(C(=O)Oc3ccc4c(c3)CCC4)c3ccccc3)C(=O)N2[C@H]1C(=O)O` (some centres undefined), the Potency result in assay [1], in assay [2], in [3], in assay [4], in [5] and in [6] was “inactive” in each case.

As for `Cc1onc(-c2c(F)cccc2Cl)c1C(=O)N[C@@H]1C(=O)N2[C@@H]1SC(C)(C)[C@H]2C(=O)O`, the Potency entry in [1], in assay [2], in assay [3], in [4] and in assay [5] was “inactive” throughout. Further, the activity change, negative = inhibition in assay [6] was -29.1%.

For `CC1(C)C2CC[C@]3(C)C(C(=O)C=C4[C@@H]5C[C@@](C)(C(=O)O)CC[C@]5(C)CC[C@]43C)[C@@]2(C)CC[C@@H]1O` (some centres undefined), the Potency result in [1], in [2], in [3] and in assay [4] was “inactive” in each case. Moreover, the activity change, negative = inhibition in assay [6] was -28.8%.

Turning to `COC(=O)CCC(=O)CN`, the Potency result in [1], in [2], in assay [3], in [4] and in assay [6] was “inactive” each time.

As for `O=C(O)c1ccccc1C(c1ccc(O)cc1)c1ccc(O)cc1`, the outcome in assay [11] was inactive. The Potency result in assay [1], in [2], in assay [3], in assay [4] and in assay [5] was “inactive” each time. Moreover, the activity change, negative = inhibition in [6] is -24.4%.

For `O=C(O)[C@H](O)[C@@H](O)[C@H](O)[C@H](O)CO`, the call in assay [11] was inactive. The Potency result in assay [1], in assay [2], in [3], in assay [4], in [5] and in [6] was “inactive” each time.

Turning to `CC1=C(/C=C/C(C)=C/C=C/C(C)=C/CO)C(C)(C)CCC1`, the molecule was called inactive in assay [11]. Moreover, the Potency result in assay [1], in [2], in assay [3], in assay [4], in [5] and in assay [10] was “inactive” throughout. For the same molecule, the activity change, negative = inhibition in assay [6] was -23.2%.

Turning to `COc1ccc(CC(C)(C)NC[C@H](O)c2cc(O)cc3c2OCC(=O)N3)cc1`, the Potency result in [1], in assay [2], in assay [3] and in [4] was “inactive” throughout. For the same molecule, the activity change, negative = inhibition in [6] was found to be 2.79%.

Molecule `OB1OCc2cc(F)ccc21` displayed a remaining parasite growth % (stronger effect = lower value) in assay [12] of 85.7%. In [13], this molecule had an activity, percent of control of 91.5%. In assay [14], this molecule returned a remaining proliferation (% of control), lower = more inhibition of 40.3%. For the same molecule, the Potency result in [1], in assay [2], in assay [3], in assay [4] and in assay [5] was “inactive” each time.

For the origin of these results see PubChem BioAssay (NCATS).
